# Bead autofluor: counter-screen for toxin protease inhibitors: compound fluorescence. compound autofluorescence counterscreen, microsphere flow cytometry; active compounds read high. fluorescence intensity (test concentration not listed). 360,000 compounds, 3.1% hits. AID 624483; in the data active = fluorescence intensity above about 16000; inconclusive = no clear call, values can overlap the other calls
# BoNT F protease: inhibitors of Botulinum neurotoxin F light chain protease | inhibition, % at 10 µM | 360,000 compounds, 0.22% hits | Multiplex microsphere protease cleavage assay, flow cytometry; in the data active = inhibition above about 35%, passing the limit was not always enough; inconclusive = no clear call, values can overlap the other calls
# Anthrax LF prot: anthrax lethal factor protease inhibition | P15917 | multiplex microsphere protease cleavage assay, LF | inhibition, % at 10 µM | 360,000 compounds, 0.12% hits | AID 588501
# MazEF act: activators of E. coli MazEF toxin-antitoxin RNase; P0AE70; FAM/BHQ RNA-DNA oligo cleavage fluorescence, 5 h; activation, % at 20 µM; 350,000 compounds, 0.32% hits; AID 504720; in the data active = activation above about 50%
# Target sequence (P0AE70 whole entry, looked up): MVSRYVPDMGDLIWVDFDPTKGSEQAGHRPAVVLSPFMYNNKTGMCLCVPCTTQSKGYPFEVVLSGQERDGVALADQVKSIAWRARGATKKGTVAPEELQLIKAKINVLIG
# BoNT A protease: blocks Botulinum neurotoxin A light chain protease; AID 588499; multiplex microsphere protease substrate cleavage, flow cytometry; 360,000 compounds, 0.17% hits; inhibition, % at 10 µM
# Hits are given with their value; 0 = inactive; ? = inconclusive; - = not tested or not shown. A selection: hits, their analogues and other compounds. The true share with any hit is near 3.7%. Cut-off read from the data, not from the text of the source, unless noted: active = inhibition above about 30%; inconclusive = no clear call, values can overlap the other calls; inactive = below that.
SMILES,Bead autofluor,BoNT F protease,Anthrax LF prot,MazEF act,BoNT A protease
O=C(CSc1nc2ccccc2c(=O)n1CC1CCCO1)NCC1CCCO1 (centres undefined),17453,0,0,0,?
COc1ccc(N(C)S(=O)(=O)c2cccc3cccnc23)c(OC)c1,16783,0,0,0,0
O=C(Cn1[nH]c(=O)c2ccccc2c1=O)NC1CCN(Cc2ccccc2)CC1,23670,0,0,0,0
Nc1ncnc2c1ncn2[C@@H]1O[C@H](CNCc2cn(CC(=O)NC3CC3)c3ccccc23)[C@@H](O)[C@H]1O,0,0,0,0,0
O=C(c1cccs1)N(Cc1cccc(Cl)c1)C1CCS(=O)(=O)C1 (centres undefined),21176,0,0,0,?
COc1cccc(/C=C/C(=O)OCC(=O)c2c[nH]c3ccccc23)c1OC,0,0,0,0,39.1
C[C@H](NC(=O)NCc1cccs1)C(=O)O,21235,0,0,0,0
C=CCOc1ccc(C2c3c(oc4ccccc4c3=O)C(=O)N2CCCN2CCOCC2)cc1 (centres undefined),0,0,0,0,0
Cc1nn(Cc2c(F)c(F)c(F)c(F)c2F)c(C)c1NC(=O)c1ccc(COc2ccccc2Cl)cc1,0,0,0,0,0
CC(=O)Nc1ccc(Oc2cnccn2)cc1,0,0,0,0,0
CC1(C)CC(=O)CC(C)(C)N1OC(=O)c1ccncc1,23714,0,0,0,?
COc1cccc(NC(C)C(=O)N2CC(C)OC(C)C2)c1 (centres undefined),23137,0,0,0,?
CCOC(=O)N1CCN(C/C(C)=C/c2ccccc2)CC1,20298,0,0,0,?
CCN1CNC(=S)N(c2cc(C)ccc2C)C1,21089,0,0,0,?
COc1ccc(C)cc1S(=O)(=O)N1CCC(C)CC1,21743,0,0,0,0
CCCN(CC(=O)Nc1ccccc1OC)C(=O)c1cc(-c2ccccc2)nn1-c1ccccc1,0,0,0,0,0
CC(C)(C)C(=O)CN1CCN(C2c3ccccc3-c3ccccc32)CC1,21967,0,0,0,0
CCCCn1c(SCC(=O)N2CC(C)CC(C)C2)nc2cc(S(N)(=O)=O)ccc21 (centres undefined),0,0,0,0,0
COc1ccc2c(c1)C(=O)N(c1ccc(C)cc1)C(=O)C2,0,0,0,0,0
CCc1ccc(N(C(=O)Cc2cccs2)C(C(=O)NC2CCCCC2)c2cn(C)nc2C)cc1 (centres undefined),23253,0,0,0,?
COc1nc(OC)nc(N2CCC(C(=O)NCc3ccco3)CC2)n1,19494,0,0,0,0
Cc1ccc(-c2ccccc2NC(=O)CS(=O)CC(=O)Nc2ccc(C)c(Cl)c2)o1 (centres undefined),0,0,0,385.2,0
CCCCN(C=O)c1c(CC)nc2c(OCc3ccc(Cl)cc3Cl)cccn12,0,0,0,-,0
Cc1cc(C)c(C#N)c(N2CCN(Cc3ccc4c(c3)OCO4)CC2)n1,0,?,0,0,0
CCN(CC)NC(=S)Nc1ccccc1,22619,0,0,0,0
SMILES,Bead autofluor,BoNT F protease,Anthrax LF prot,MazEF act,BoNT A protease
CN1CCCN(C(=O)c2c(F)cccc2Cl)CC1,0,?,0,0,0
O=C(Nc1ccc2c(c1)OCCO2)c1cccc(S(=O)(=O)N2CCCCC2)c1,21092,0,0,0,?
NCCN=C1NS(=O)(=O)c2ccccc21,0,0,0,0,0
CCn1c(SCc2ccccc2)nnc1-c1ccc(S(=O)(=O)N2CCCCC2)cc1,0,0,0,0,0
COc1ccc(Cn2c(N)c(S(=O)(=O)c3cccs3)c3nc4ccccc4nc32)cc1,0,0,0,0,0
O=C(Nc1ccc(C(=O)N2CCOCC2)cc1)c1cnn2c(C(F)F)cc(-c3ccccc3)nc12,0,0,0,66,0
CC(C)(C)OC(=O)COc1ccc(/C=N/NC(=O)CN2CCCCC2)cc1,0,0,0,0,0
O=C(Cc1ncn[nH]1)NCCc1ccccc1,0,0,0,0,0
CCOC(=O)[C@]12CCC=C1N(Cc1ccco1)C(=O)[C@H](CC(=O)NCc1ccccc1)C2,0,0,0,-,0
COc1ccc(C(=O)COC(=O)c2c(-c3ccccc3)noc2C)c(OC)c1,0,0,0,67,0
Cn1c(=O)oc2cc(S(=O)(=O)N3CCN(c4cccc(Cl)c4)CC3)ccc21,22890,0,0,0,0
Cn1c(N)c(C(=O)CSc2nnc(C3CC3)n2N)c(=O)n(C)c1=O,0,0,0,0,0
Cn1c(=O)oc2cc(S(=O)(=O)N3CCCCC3)ccc21,0,0,0,0,0
CCOC(=O)[C@H]1[C@H]2COc3ccccc3[C@@H]2N2C(=O)[C@@H](C)NC(=O)[C@@]12C,0,0,0,0,0
COc1cccc(OC)c1C(=O)Nc1ccc2c(c1)OCCO2,25227,0,0,0,0
CC(=O)c1ccc(NC(=O)CSc2nnc(-c3ccncc3)n2C2CC2)cc1,0,0,0,0,0
c1ccc(N2CCN(c3ccccc3)C2c2cccs2)cc1,22528,0,0,0,0
CN(C)c1ccc(C2NCCS2)cc1 (centres undefined),22912,0,0,0,0
O=C(Nc1ccc(N2CCCC2)cc1)c1cccc(F)c1,19303,0,0,0,0
COc1cc2[nH]c(=S)n(N(C(C)=O)C(C)=O)c(=O)c2cc1OC,22631,0,0,0,0
O=C(O)c1cccc(Nc2nc(N3CCOCC3)nc(N3CCOCC3)n2)c1,22856,0,0,0,0
CCCC(=O)Nc1nc(-c2ccccc2)ns1,0,0,0,0,0
O=C(Nn1c(C2CCC2)nc2ccccc2c1=O)C1CCC1,16974,0,0,0,0
Cc1ccc(/C=C2/SC(=S)N(c3ccc(S(=O)(=O)Nc4nccs4)cc3)C2=O)cc1,0,?,0,0,0
CCOC(=O)N1CCN(C(=O)C2CC(c3cc(OC)ccc3OC)=NO2)CC1 (centres undefined),23965,0,0,0,?
COc1ccccc1NC(=O)CN1CCN(C2c3ccccc3-c3ccccc32)CC1,0,0,0,0,0
O=S(OCCN1CCCC1)C(c1ccccc1)c1ccccc1 (centres undefined),0,0,0,0,0
COc1ccc2nc(SCC(=O)Nc3ccc(S(=O)(=O)N4CCCC4)cc3)c(C#N)cc2c1,0,0,0,0,0

# Compound activity as filed in PubChem BioAssay.
